Assay outcomes: PubChem BioAssay, several laboratories
Sampled rows, rich in hits. Any-hit rate of the full collection: about 1.9%.
Vif inh – HIV Vif inhibition; HEK293T cells, Vif self-association by quenched fluorescence, imaging, 24 h; inhibition, % at 7.49 µM; 0.35% of 340,000 active; AID 602346; in the data active means inhibition above about 50%, passing the limit was not always enough; inconclusive means no clear call, values can overlap the other calls; inactive means below about 31%
ATG4B inhibitor – ATG4B (human) cysteine protease inhibition | Q9Y4P1 | ATG4B cleavage of LC3-PLA2, NBD-HPC fluorescence, 1 h | inhibition, % at 8.33 µM | 0.51% of 340,000 active | AID 504462; in the data active means inhibition above about 40%
CaV13 FRET inh – Disruptors of the CACNA1D IQ motif to Ca2+-dependent inactivation inhibitor domain association, primary screening, Förster resonance energy transfer in intact living … | HEK cells, CFP/YFP FRET ICDI-IQ, plate reader, 10 min; percent FRET-ratio fall versus neutral wells | 0.098% of 340,000 active | inhibition, % at 12.3 µM;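 active means mean replicate inhibition of at least 30% and at least 1% of replicates passing that level; inconclusive means only one of the two criteria is met; inactive means neither criterion is met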
NSD2 HMT inh – NSD2 (human) methyltransferase inhibition; AID 743445; O96028; 0.54% of 310,000 active; inhibition, % at 12.5 µM; NSD2 peptide methylation, AlphaScreen, 120 min; in the data active means inhibition above about 50%
Glyco luc inh – N-linked glycosylation inhibition. D54 ERlucT glycosylation luciferase reporter, 24 h; percent of 100 nM tunicamycin response. AID 588692. 0.23% of 360,000 active. reporter increase, % at 12.5 µM;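 active means mean luciferase reporter signal, scaled so untreated is 0 and the glycosylation-blocking control 100, at or above a set limit in every replicate; inconclusive means mean reaches the limit but not every replicate does; inactive means mean below the limit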;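 further: luciferase carries N-glycosylation sites so blocking glycosylation raises the light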
Pemphigus Ab inh – inhibitors of pemphigus antibody binding to human desmoglein-3. binding (percent of control), % at 10 µM. P32926. 0.48% of 310,000 active. DSG3-coupled beads, scFv-anti-DSG3-GFP binding, flow cytometry; active compounds read low;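 active means binding more than 3 SD below its plate's average and above zero; inconclusive means below that plate limit but binding exactly zero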;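 further: hits lower antibody fragment binding to DSG3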
Target sequence (P32926 whole entry, looked up, the tested form may be a part): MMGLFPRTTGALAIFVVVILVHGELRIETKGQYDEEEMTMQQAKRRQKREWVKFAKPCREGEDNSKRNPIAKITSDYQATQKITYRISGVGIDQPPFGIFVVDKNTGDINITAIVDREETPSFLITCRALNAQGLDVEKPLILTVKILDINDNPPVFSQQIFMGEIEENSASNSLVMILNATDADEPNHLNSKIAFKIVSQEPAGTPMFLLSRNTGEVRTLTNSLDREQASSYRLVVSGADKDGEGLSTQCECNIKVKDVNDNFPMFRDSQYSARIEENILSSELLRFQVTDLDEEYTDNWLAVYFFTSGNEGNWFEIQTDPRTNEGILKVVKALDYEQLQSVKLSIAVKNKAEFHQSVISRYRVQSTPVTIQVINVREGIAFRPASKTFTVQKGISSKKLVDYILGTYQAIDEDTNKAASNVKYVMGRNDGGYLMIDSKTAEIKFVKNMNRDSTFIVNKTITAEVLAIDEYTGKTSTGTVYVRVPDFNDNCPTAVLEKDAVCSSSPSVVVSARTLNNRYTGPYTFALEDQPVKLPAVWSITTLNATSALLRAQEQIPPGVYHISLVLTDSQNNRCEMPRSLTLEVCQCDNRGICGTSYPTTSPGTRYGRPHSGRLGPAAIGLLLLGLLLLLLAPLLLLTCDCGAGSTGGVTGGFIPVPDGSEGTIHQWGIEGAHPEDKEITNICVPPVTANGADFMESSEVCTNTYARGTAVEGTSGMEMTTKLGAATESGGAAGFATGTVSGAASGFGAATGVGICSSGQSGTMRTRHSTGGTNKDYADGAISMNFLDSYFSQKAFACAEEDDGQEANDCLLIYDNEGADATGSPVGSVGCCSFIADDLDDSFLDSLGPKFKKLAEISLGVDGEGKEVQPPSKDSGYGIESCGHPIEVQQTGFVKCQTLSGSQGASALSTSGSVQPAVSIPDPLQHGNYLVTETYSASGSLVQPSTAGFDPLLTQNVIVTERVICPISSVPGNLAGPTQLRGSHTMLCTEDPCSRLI
AlphaScreen art – interferes with AlphaScreen signal, flagging NSD2 false positives; shares compounds with NSD2 HMT inh; AlphaScreen artifact counterscreen, preloaded methylated H4 peptide; AC35, µM (highest dose often 10 µM); 9.4% of 1,500 active; call rule not given here
Of the large screens only hits and unclear results are named; the others gave an inactive call (follow-up assays come after a bar, where shown).

Cc1sc2nc[nH]c(=S)c2c1-c1ccccc1	NSD2 HMT inh 86.0 (no result: Pemphigus Ab inh) | AlphaScreen art inactive
CCOC(=S)SCC(=O)Nc1nc(C)c(C)s1	NSD2 HMT inh 51.4 | AlphaScreen art inactive
Oc1ccc(/C=N/Nc2cc(N3CCOCC3)nc(N3CCOCC3)n2)cc1O	NSD2 HMT inh 105.6 | AlphaScreen art inactive
CCC1Cc2c(nc(N)c3c(N)nc(N4CCOCC4)c(C#N)c23)O1 (stereo not drawn)	NSD2 HMT inh 82.4 | AlphaScreen art inactive
COCCNC(=O)/C(C#N)=C/c1c(N2CCN(c3ccc(OC)cc3)CC2)nc2c(C)cccn2c1=O	none
O=C(CN1CCOCCOCCN(CC(=O)Nc2ccccc2)CCOCC1)Nc1ccccc1	NSD2 HMT inh 166 (no result: Pemphigus Ab inh) | AlphaScreen art inactive
CN(C)S(=O)(=O)c1ccc(Cl)c(C(=O)OCC(=O)c2ccco2)c1	NSD2 HMT inh 55.4 | AlphaScreen art inactive
CC(=O)c1ccc(NC(=S)Nc2cccc3cnccc23)cc1	NSD2 HMT inh 81 | AlphaScreen art inactive
CCc1ccc(NC(=O)CCn2cccc2)cc1	none
CC1CCCC(C)N1C(=O)COC(=O)c1ccc([N+](=O)[O-])o1 (stereo not drawn)	NSD2 HMT inh 68.6 | AlphaScreen art inactive
O=c1[nH]n2c(=O)c3c([nH]c2c1N=Nc1cccc(C(F)(F)F)c1)CCCC3	NSD2 HMT inh 125.3 (no result: Pemphigus Ab inh) | AlphaScreen art inactive
Cc1ccc(C)c(N2C(=N)S/C(=C\c3ccc(-c4ccccc4C(=O)O)o3)C2=O)c1	NSD2 HMT inh 53.8 (no result: Vif inh) | AlphaScreen art inactive
N#Cc1ccc(-c2ccco2)nc1SCc1ccccc1	NSD2 HMT inh 55.0 (no result: CaV13 FRET inh) | AlphaScreen art inactive
COc1cccc(N/C(N)=N/c2nc(CSc3ccccn3)cc(=O)[nH]2)c1	none (no result: Vif inh, ATG4B inhibitor, CaV13 FRET inh, Glyco luc inh, Pemphigus Ab inh)
Cc1ccc2c(c1)[nH]c1c(=O)n(CCN3CCCCC3)cnc12	none (no result: Pemphigus Ab inh)
CCOC(=O)c1c(C)nc2sc(C(=O)Nc3ccc(OC)cc3)c(N)c2c1-c1ccc(OC)cc1	none
CC(CNC(=O)c1cccc(Br)c1)n1cncn1 (stereo not drawn)	none
COc1ccc(C2CCc3cc4c(cc3C2=NOC(C)=O)OCO4)cc1OC (stereo not drawn)	NSD2 HMT inh 58.2 (no result: ATG4B inhibitor) | AlphaScreen art inactive
O=c1cc(CSc2ccc(S(=O)(=O)N3CCCCC3)cn2)nc2sccn12	none (no result: CaV13 FRET inh)
O=C(/C=C/c1ccc(-c2ccccc2)cc1)NCc1cccnc1	NSD2 HMT inh 62 | AlphaScreen art inactive
O=C(CCCc1ccccc1)NCCCN1CCOCC1	none
C/C(=N\NC(=O)CSc1nc2ccccc2o1)c1ccc(O)cc1	NSD2 HMT inh 51.2 (no result: Pemphigus Ab inh) | AlphaScreen art inactive
O=c1cc(-c2ccc(O)cc2)oc2c1ccc1ccccc12	none
CCCOc1ccc(C2C(C(=O)c3ccco3)=C(O)C(=O)N2CCN2CCOCC2)cc1OC (stereo not drawn)	none (no result: Vif inh, ATG4B inhibitor, CaV13 FRET inh, Glyco luc inh, Pemphigus Ab inh)
O=C(Nc1cccnc1)c1ccc(COc2ccccc2Cl)o1	NSD2 HMT inh 126.7 | AlphaScreen art inactive
Cc1ccc(Nc2nc(-c3ccc(O)c(O)c3)cs2)nc1	NSD2 HMT inh 88 (no result: Vif inh, Glyco luc inh, Pemphigus Ab inh) | AlphaScreen art inactive
CCc1nc2sc3ccccc3c(=O)c2c(=O)n1Cc1ccco1	none (no result: CaV13 FRET inh)
Cc1ccc(NC(=O)Cn2nnc(C(=O)NCc3ccccc3)c2N)cc1C	NSD2 HMT inh 55.6 | AlphaScreen art inactive
Cc1nn(-c2ccccc2)c(Cl)c1/C=C1\SC(=S)N(CCCCCC(=O)O)C1=O	none
CN(C)/C=C1\C=C2C(=O)c3ccccc3N2C1=O	NSD2 HMT inh 144 (no result: Vif inh, Pemphigus Ab inh) | AlphaScreen art inactive
CC(C)(C)c1cc[n+](C2=C([O-])c3ccccc3C(=O)/C2=N\S(=O)(=O)c2ccccc2)cc1	NSD2 HMT inh 62.9 | AlphaScreen art inactive
CN(Cc1ccccc1)S(=O)(=O)c1ccc(Cl)c(C(=O)OCC(N)=O)c1	none
Cc1ccc(S(=O)(=O)NCCC(=O)OCC(=O)Nc2ccccc2Cl)cc1	none
COc1ccc(-n2ncc3c(NCCCn4ccnc4)ncnc32)cc1	NSD2 HMT inh 121 | AlphaScreen art inactive
O=C(NCCCO)c1ccc2nc(-c3ccco3)c(-c3ccco3)nc2c1	NSD2 HMT inh 106.9, Pemphigus Ab inh 36.3 | AlphaScreen art inactive
CCN(CC)C(=O)c1cc([N+](=O)[O-])cc2c1-c1ccc([N+](=O)[O-])cc1C2=C(C#N)C#N	NSD2 HMT inh 87.5 | AlphaScreen art inactive
Cc1cccc(NC(=O)c2ccc(NS(=O)(=O)c3cccc4cccnc34)cc2)c1	NSD2 HMT inh 53 | AlphaScreen art inactive
Cc1cccc(OCCn2c(=S)[nH]c3ccccc32)c1	NSD2 HMT inh 112.7 (no result: CaV13 FRET inh) | AlphaScreen art inactive
COc1ccc(C2C(C(=O)/C=C/c3ccco3)=C(O)C(=O)N2CCN2CCOCC2)cc1OC (stereo not drawn)	NSD2 HMT inh 72 | AlphaScreen art inactive
Cc1ccc(NC(=O)CCn2c(=O)oc3ccccc32)cc1	NSD2 HMT inh 55 (no result: Vif inh, CaV13 FRET inh, Pemphigus Ab inh) | AlphaScreen art inactive
C=CCN1c2ccccc2Sc2cnccc21	none (no result: ATG4B inhibitor)
O=C(c1ccccc1)N1CCC(c2nc(-c3ccc(S(=O)(=O)N4CCOCC4)cc3)no2)CC1	none (no result: Pemphigus Ab inh)
COc1ccc(CNc2ccc(-c3ccc(OC)cc3)nn2)cc1	none (no result: NSD2 HMT inh)
COc1ccc(NC(=O)CC2C(=O)NCCN2C(=O)c2ccc(N(C)C)cc2)cc1 (stereo not drawn)	NSD2 HMT inh 64.0 | AlphaScreen art inactive
CCSc1nc(-c2ccccc2)nc(C(Cl)Cl)n1	none (no result: NSD2 HMT inh)
CCN(CC)CCCN(Cc1cc2cc3c(cc2[nH]c1=O)OCO3)C(=S)NCCCOC	NSD2 HMT inh 75 | AlphaScreen art inactive
CC(=O)C(Cc1ccccc1)NC(=O)COC(=O)c1ccc(-n2cnnn2)cc1 (stereo not drawn)	none
CCOC(=O)CCc1c(C)c(C#N)c2nc3ccccc3n2c1-n1ccnc1	none (no result: Vif inh, CaV13 FRET inh)
CCOC(=O)c1c(C)[nH]c(C)c1C(=O)COC(=O)/C=C/c1ccc(OC)cc1	none
CCCCCNc1nc(NCCCO)c(C#N)c2c1CN(C)CC2	NSD2 HMT inh 51 (no result: CaV13 FRET inh) | AlphaScreen art inactive
CN(C)c1cc(Cl)c2nonc2c1N	NSD2 HMT inh 104.0 | AlphaScreen art inactive
O=C(c1cc(S(=O)(=O)N2CCOCC2)ccc1F)N(Cc1nnc(-c2ccccc2Cl)o1)C1CC1	none
COc1ccc(N2CCc3c(C)nc4c(OC)cc(OC)cc4c32)cc1	Glyco luc inh inconclusive (no result: Pemphigus Ab inh)
CN(CC(=O)N1CCc2[nH]c3ccc(F)cc3c2C1)CC1OCCO1	none (no result: Vif inh, Glyco luc inh, Pemphigus Ab inh)
